The list is not random: actives were taken first. Their share in the collection is about 6.2%.
Gal4-VP16 FLuc – inhibits Gal4-VP16 luciferase reporter, ROR gamma counter-screen | Drosophila S2 Gal4-VP16 UAS-luciferase, luminescence, 20 h | Potency, µM (highest dose often 53.6 µM), most hits filed as inhibitors | actives 3.5% (n = 310,000) | AID 2546;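 also: Gal4-VP16 expression switched on by copper sulfate through the metallothionein promoter; nearly all actives have a fitted effect of over 50% in size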
KinaseGlo FLuc – counter-screen: inhibitors of Kinase-Glo firefly luciferase; Q27757; Potency, µM (doses to about 38.3 µM), usual class: inhibitors; AID 1379; actives 0.28% (n = 200,000); Kinase-Glo luciferase, ATP luminescence, 8 min; also: nearly all actives have a fitted effect of over 60% in size
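Luminescence was the read-out, taken after 8-minute incubation at ambient temperature. Luciferase turned over luciferin with 10 uM ATP in imidazole pH 7.2 buffer containing KCl, MgCl2, Tween 20 and BSA.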
RORg inh – blocks mouse ROR gamma transcriptional activity. P51450. Drosophila S2 Gal4-RORgamma UAS-luciferase reporter, 20 h. Potency, µM (series often up to 53.6 µM), usual class: inhibitors. actives 5.4% (n = 310,000). AID 2551; also: nearly all actives have a fitted effect of over 60% in size
Target sequence (P51450 whole entry, looked up, the tested form may be a part): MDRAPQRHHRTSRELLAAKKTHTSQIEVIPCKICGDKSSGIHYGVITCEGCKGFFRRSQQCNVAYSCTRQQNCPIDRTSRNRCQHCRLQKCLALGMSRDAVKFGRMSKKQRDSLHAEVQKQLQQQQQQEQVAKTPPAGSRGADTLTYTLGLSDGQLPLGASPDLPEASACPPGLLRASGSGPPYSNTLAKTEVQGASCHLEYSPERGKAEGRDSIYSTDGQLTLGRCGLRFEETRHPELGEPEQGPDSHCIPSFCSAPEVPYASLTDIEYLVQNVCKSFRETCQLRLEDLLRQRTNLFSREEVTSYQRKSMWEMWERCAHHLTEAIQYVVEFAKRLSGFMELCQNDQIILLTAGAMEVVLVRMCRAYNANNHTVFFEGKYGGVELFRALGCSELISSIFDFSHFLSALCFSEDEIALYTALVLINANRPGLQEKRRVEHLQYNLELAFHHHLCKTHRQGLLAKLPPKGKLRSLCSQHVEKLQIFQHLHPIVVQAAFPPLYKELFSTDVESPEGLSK
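Drosophila Schneider cells stably carrying a metallothionein-driven Gal4 DBD–ROR gamma fusion and a UAS-Photinus luciferase reporter were exposed to compound for 1 hr, then induced with copper sulfate (700 uM final) for 20 hr at ambient temperature before luminescence reading.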
Large screens that a line does not name were inactive. Calls follow the shape of the dose curve; as a rule, active = well fitted curve in the direction sought with a large enough effect; inconclusive = small, poorly fitted or top-dose-only effect, or another doubt; inactive = no such curve, though single readings can be large; an effect the other way counts as inactive or inconclusive.

CCc1nnc(NC(=O)CSc2nnc(CSc3nc(C)cc(C)n3)o2)s1	Gal4-VP16 FLuc 12.6µM, RORg inh 5.62µM
Cc1c2c(c(O)c3c(O)cccc13)C(=O)O[C@H]2C1C(N(C)C)C(O)=C(C(N)=O)C(=O)[C@H]1O (stereo partly drawn)	none (no result: KinaseGlo FLuc)
COc1ccc(C(=O)NC(=S)Nc2nc(C)cc(C)n2)cc1Br	none (no result: KinaseGlo FLuc)
Cc1ccc2nc(SCC(=O)O)nc(C)c2c1	none
Fc1ccc(-c2noc(-c3ccc4c(c3)CCO4)n2)cc1	none (no result: KinaseGlo FLuc)
O=[N+]([O-])c1ccc(/C=N/n2c(-c3cccnc3)n[nH]c2=S)cc1	none (no result: KinaseGlo FLuc)
CC(C)CCCC(C)CCCC(C)CCCC(C)C(=O)O (stereo not drawn)	none (no result: KinaseGlo FLuc)
COCCCN1C(=O)C(=O)/C(=C(/O)c2ccc(S(=O)(=O)N3CCOCC3)cc2)C1c1ccc(C(C)C)cc1 (stereo not drawn)	none (no result: KinaseGlo FLuc)
Cc1cc([N+](=O)[O-])nn1CC(=O)c1ccccc1	RORg inh inconclusive
CN(Cc1ccccc1)S(=O)(=O)c1cccc(C(=O)O)c1	none
CCCCC(=O)Nc1ccccc1Oc1ccccc1	none
COCCN(CCOC)S(=O)(=O)c1ccc(C(=O)Nc2nnc(COC)o2)cc1	RORg inh inconclusive
CCn1cc(C(=O)NCCCN2CCCC(C)C2)c(=O)c2cc(S(=O)(=O)N(C)C3CCCCC3)ccc21 (stereo not drawn)	none (no result: KinaseGlo FLuc)
O=C(Cc1ccccc1)Nc1nnc(-c2ccco2)o1	Gal4-VP16 FLuc 10µM, RORg inh 2.8µM
COCCn1c(=O)c(-c2ccccc2)nc2cnc(Oc3ccc(OC)cc3)nc21	RORg inh inconclusive (no result: KinaseGlo FLuc)
C1CCN2C[C@H]3C[C@H](CN4CCCCC34)C2C1 (stereo partly drawn)	none
O=C(CCCl)N(Cc1nc2ccccc2c(=O)[nH]1)Cc1cccs1	RORg inh 11µM
Nc1ccccc1C(=O)N=Nc1[nH]c(N)c2ccccc12	RORg inh inconclusive
CN(CC(=O)NCc1ccccc1)Cc1ccc(Cl)cc1	none (no result: KinaseGlo FLuc)
Cc1noc(NS(=O)(=O)c2ccc(N/C=C\C(=O)c3cccs3)cc2)c1C	Gal4-VP16 FLuc inconclusive
CCNc1nc(=S)nc(NCc2ccccc2)[nH]1	Gal4-VP16 FLuc 7.1µM, RORg inh 3.2µM
CC(C)C(NC(=O)c1ccc(F)cc1)C(=O)OCC(=O)N1CC(=O)Nc2ccccc21 (stereo not drawn)	none
C=CCc1cccc(/C=N/NC(=O)c2ccccc2Br)c1O	Gal4-VP16 FLuc 4µM, RORg inh 1.4µM (no result: KinaseGlo FLuc)
COc1cccc(N2CN(CCc3ccccc3)CNC2=S)c1	Gal4-VP16 FLuc inconclusive, RORg inh 14µM (no result: KinaseGlo FLuc)
CCOC(=O)/C(C)=N/NC(=O)c1ccc([N+](=O)[O-])cc1	none
Oc1ccccc1-c1n[nH]c(=S)n1Cc1ccccc1	RORg inh 11µM (no result: KinaseGlo FLuc)
COCCOC(=O)C1=C(C)NC(=O)NC1/C=C/c1ccccc1 (stereo not drawn)	none
N#C/C(=C(\O)Cc1ccccc1)c1nc2ccccc2[nH]1	Gal4-VP16 FLuc inconclusive, RORg inh 2.8µM
Cc1nn(C(=O)CCC(=O)NCc2ccc(OC(C)C)cc2)c2ccccc12	none (no result: KinaseGlo FLuc)
COc1cccc(C(=O)NCC2(c3ccc(OC)c(OC)c3)CCCC2)c1	none (no result: KinaseGlo FLuc)
CN1CCN(C(=S)NC(=O)c2cccc(S(=O)(=O)N(C)C)c2)CC1	Gal4-VP16 FLuc inconclusive, RORg inh 14.1µM
COc1ccc(/C=N/NC(=S)Nc2cccc(C(=O)O)c2)cc1	Gal4-VP16 FLuc 11µM, RORg inh 3.5µM
N#Cc1cccc(-c2cc(-n3ccnc3)ncn2)c1	none
COc1cccc(Cn2c(=O)c(CCc3ccccc3)nc3cnc(N4CCOCC4)nc32)c1	none (no result: KinaseGlo FLuc)
Cc1ccc(S(=O)(=O)Nc2ccccc2N2CCOCC2)cc1	none (no result: KinaseGlo FLuc)
COC(=O)c1cc(C(=O)Nc2nnc(CC(C)(C)C)s2)cc([N+](=O)[O-])c1	Gal4-VP16 FLuc 8.9µM, RORg inh 8.9µM
O=C(c1cnccn1)N1CCC[C@@]2(CCN(c3cccc(-c4ccccc4)c3)C2)C1	none
COc1ccc(CCC(=O)N2CC(C)OC(C)C2)cc1 (stereo not drawn)	none
O=C(Nc1ccccc1N1CCOCC1)C1CCN(S(=O)(=O)c2ccc(Cl)cc2)CC1	none (no result: KinaseGlo FLuc)
S=c1[nH]nc(-c2cc3ccccc3o2)n1Cc1ccccc1	Gal4-VP16 FLuc 1.78µM, RORg inh 0.631µM
CC1(C)CC(=O)C(C=Nc2cccnc2)=C(O)C1	none
Cc1ccsc1/C=N/n1c(-c2cccnc2)n[nH]c1=S	RORg inh 11.2µM

Source: PubChem BioAssay
